# Only some compounds are listed: those with a hit (about 2.5% of all), similar ones and a draw of the others.
# Cruzain inh Det: qHTS Assay for Promiscuous and Specific Inhibitors of Cruzain (with detergent). Potency, µM, without a hit: max response, negative = inhibition, hits mostly inhibitors. purified cruzain, Z-FR-AMC fluorescence, 0.01% Triton. 0.43% of 200,000 active. Cruzipain (Trypanosoma cruzi), P25779;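 also: plate controls were neutral wells for no effect and buffer without enzyme for full effect; nearly all actives have a fitted effect of over 40% in size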
# Target sequence (P25779 123-467 limits assumed): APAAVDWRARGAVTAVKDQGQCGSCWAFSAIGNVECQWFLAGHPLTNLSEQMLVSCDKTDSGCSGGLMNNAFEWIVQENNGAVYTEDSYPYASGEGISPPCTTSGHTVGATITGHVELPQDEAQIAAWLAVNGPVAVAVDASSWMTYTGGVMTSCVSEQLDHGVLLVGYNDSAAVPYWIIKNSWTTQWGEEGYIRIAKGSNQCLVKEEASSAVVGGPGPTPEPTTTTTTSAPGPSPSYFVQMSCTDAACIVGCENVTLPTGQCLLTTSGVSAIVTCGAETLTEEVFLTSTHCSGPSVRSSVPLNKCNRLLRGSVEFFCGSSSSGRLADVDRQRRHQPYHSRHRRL
#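 Compounds were screened in titration against cruzain (1.5 nM) with 0.01% Triton X-100 to counter colloidal aggregation. Activity was the AMC fluorescence increase over 60 s after adding 2 uM Z-FR-AMC at pH 5.5.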
# Cruzain inh noDet: qHTS Assay for Promiscuous and Specific Inhibitors of Cruzain (without detergent) | purified cruzain, Z-FR-AMC fluorescence, no detergent | Potency, µM, for inactives: max response, negative = inhibition, hits mostly inhibitors | AID 1476, 2009 | 2.3% of 200,000 active;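 also: plate controls were enzyme without inhibitor for no effect and buffer without enzyme for full effect; nearly all actives have a fitted effect of over 40% in size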
#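 Detergent-free condition (0.00005% Triton X-100) in acetate buffer pH 5.5 with DTT. 1.5 nM enzyme and compound were pre-mixed 15 min, then 2 uM Z-FR-AMC substrate added; reaction progress from fluorescence change between first and third reads (60 s).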
# Starred values were filed as active, the others as inactive; ? = inconclusive; ! = not confirmed by another sample. Calls follow the shape of the dose curve; as a rule, active = well fitted curve in the direction sought with a large enough effect; inconclusive = small, poorly fitted or top-dose-only effect, or another doubt; inactive = no such curve, though single readings can be large; an effect the other way counts as inactive or inconclusive. Potency is read from the fitted curve at half-maximal effect.
SMILES,Cruzain inh Det,Cruzain inh noDet
Cc1ccc(Nc2sc(C(=O)c3ccccc3)c(N)c2C(=O)NC(C)C)cc1,-3%,9%
COC(=O)c1cc2oc(C)cc2n1Cc1cc(C)ccc1C,-11%,-2%
COc1cc(OC)cc(C(=O)Nc2cc(-c3nc4cc(Cl)ccc4o3)ccc2Cl)c1,2%,2%
CCn1c(-c2ccc(-c3ccccc3)cc2)c[nH]c1=S,5%,10µM*
CC(C)CC(=O)NC1CC(=O)N(c2ccc3c(c2)OCCO3)C1 (configuration not stated),-2%,1%
CCCC1(c2ccccc2)NC(=O)N(CC(=O)Nc2sc(-c3ccccc3)cc2C(=O)OCC)C1=O (configuration not stated),1%,7.9µM*
Oc1ccccc1C1Nc2cccc3cccc(c23)N1,-10%,-19%
NCCC(O)(P(=O)(O)O)P(=O)(O)O,3%,-3%
Cc1ccc2nc(NNC(=O)c3ccc(S(=O)(=O)N4CCc5ccccc5C4)cc3)sc2c1,4%,25µM*
COCC(=O)OCC(=O)Nc1cc(C)c(C)cc1[N+](=O)[O-],-2%,4%
CCc1nn(CC(=O)NCCc2ccc(OC)cc2OC)c(=O)c2cc3c(OC)cccc3n12,0%,-8%
COc1ccccc1NC(=O)C1=C(C)Nc2nc(-c3ccco3)nn2C1c1ccccc1F (configuration not stated),-6%,-2%
O=C(Nc1cc(Sc2ccccn2)cc([N+](=O)[O-])c1)c1ccc(Cl)cc1,4%,13µM*
CCOc1ccc(S(=O)(=O)c2cn(Cc3ccccc3C)c3ccc(OC)cc3c2=O)cc1,-8%,?
O=C(c1ccc(F)cc1)n1ccc(-c2cnc(-c3ccccc3)s2)n1,3%,6.3µM*
COc1ccccc1N1CCN(C(=O)CSc2ncnc3scc(-c4ccccc4)c23)CC1,0%,6%
CC(=O)NC(Cc1c[nH]c2ccccc12)C(=O)NCc1ccc2c(c1)OCO2 (configuration not stated),4%,-13%
COc1ccc(-c2csc(Nc3cccnc3)n2)cc1,11%,?
Cc1cc(=O)oc2cc(OC(C)C(=O)N3CCOCC3)ccc12 (configuration not stated),-23%,-13%
Cn1c(NCCCO)nc2c1c(=O)n(Cc1cccc(F)c1)c(=O)n2C,-2%,14%
CC(C)c1ccc(NC(=O)Cn2c(=O)oc3cc(S(=O)(=O)N4CCCC4)ccc32)cc1,-8%,6%
CN(C)c1ccc(-c2nnn(CC(=O)Nc3ccccc3N3CCOCC3)n2)cc1,-16%,-12%
O=C(NCCc1ccccc1)c1ccc(Nc2nc3ccccc3n3nnnc23)cc1,-1%,7%
Cn1nnnc1Sc1ncnc2scc(-c3ccc(F)cc3)c12,2%,-3%
O=C(c1ccccc1Cl)N1c2ncnn2C2(CCCCC2)[C@@H]2CCCC[C@@H]21,0%,0%
SMILES,Cruzain inh Det,Cruzain inh noDet
CCOc1ccc(OCC)c(NC(=O)C(NS(=O)(=O)c2ccc(Br)s2)c2ccccc2)c1 (configuration not stated),-1%,10µM*
CCOC(=O)c1sc(NC(=O)CSc2nc3ccccc3s2)c(C(=O)OCC)c1C,-5%,20µM*
CC[N+](C)(CC)CCN1C(=O)c2ccccc2S1(=O)=O,4%,5%
CCCCNC(=O)c1cc2c(=O)n3cccc(C)c3nc2n(Cc2ccccc2)c1=N,28µM*,?
COc1ccc(C(=O)Nc2ccc(C)cc2C(=O)c2ccccc2)cc1,-4%,-3%
CC(C)NC(=O)c1cc2c(Cl)nc3ccccc3c2s1,5%,0%
N#Cc1ccc(-c2csc(NC(=O)c3ccc(S(=O)(=O)N4CCc5ccccc5C4)cc3)n2)cc1,-2%,6.3µM*
Cc1cc(-c2cc(C)c(O)c(C(C)(C)C)c2)cc(C(C)(C)C)c1O,-1%,-1%
Cc1c(C(=O)NCc2cccc(Cl)c2)sc2nc3n(c(=O)c12)CCC3,-1%,5%
CCOc1cc(C2Nc3cccc4cccc(c34)N2)ccc1O,-2%,16µM*
COc1ccccc1NC(=O)C1=C(C)Nc2nc(SCc3ccccc3Cl)nn2C1c1cccnc1 (configuration not stated),-1%,15%
CCOc1ccccc1NC(=O)Cc1coc2c(C)c(C)ccc12,1%,-2%
COc1ccccc1Cn1cc(C(=O)c2ccc(C)cc2)c(=O)c2cc(F)cc(F)c21,2%,16%
Cn1c(=O)c2c(c3ccccc31)OC(=O)CC2c1ccc(C(F)(F)F)cc1 (configuration not stated),-8%,26%
CCOc1ccc(-n2c(SCC(=O)N3CCCCCC3)nc3c([nH]c4ccccc43)c2=O)cc1,5%,?
CN(C)c1ccc(NC(=O)/C=C/c2ccccc2Cl)cc1,-4%,-15%
COc1ccccc1OCc1nnc(SCC(=O)Nc2ccc(C)cc2)n1C,3%,8%
COC(=O)[C@@H]1C=C[C@H](C)[C@H](CCOc2ccccc2)O1,1%,-2%
COc1cccc(Nc2ncc3nc(-c4ccccc4)c(=O)n(Cc4cccs4)c3n2)c1,1%,5µM*
COc1ccc(C2(C(=O)Nc3nncs3)CCCC2)cc1,2%,-2%
Cc1ccc(C(=O)NCC(=O)OCC(=O)Nc2ccccc2[N+](=O)[O-])cc1,11µM*,7.9µM*
COc1ccc(NC(=O)N2CC[C@@]3(CCCN(C(=O)c4cccc(F)c4)C3)C2)cc1,1%,0%
COc1ccccc1Nc1cc(C)nc2nc(-c3ccccc3)nn12,-4%,?
Nc1c(C(=O)c2ccccc2)sc2snc(SCC(=O)c3ccccc3)c12,-28%,13µM*
CCOC(=O)c1c(C2COc3ccccc3O2)csc1NC(=O)c1ccccc1 (configuration not stated),-13%,25µM*
SMILES,Cruzain inh Det,Cruzain inh noDet
COc1cc2c(cc1NC(=S)NC(=O)/C=C/c1ccco1)oc1ccccc12,-5%,13µM*
CCOC(=O)c1sc(N(Cc2ccccc2)C(=O)COC(=O)c2ccc(O)cc2)nc1C,-5%,16µM*
O=C(CSc1ncnc2scc(-c3ccccc3)c12)N1CCN(c2ccccc2F)CC1,-4%,32µM*
CN(C)c1ccc(C(=O)c2ccc(N(C)C)cc2)cc1,-10%,-15%
Cc1ccc(CNC(=O)c2cc(S(=O)(=O)N3CCCCC3)cn2C)cc1,?,-29%
C=CCC(O)c1ccccc1 (configuration not stated),0%,-8%
Cc1cc(C(=O)CN2C(=O)NC(c3ccccc3)(c3ccccc3)C2=O)c(C)n1Cc1ccccc1,-1%,10µM*
O=[N+]([O-])c1ccc(/C=N\N2CCN(c3ccc(Cl)cc3)CC2)cc1,3%,16µM*
